HCMV inh – blocks human cytomegalovirus replication; HFF cells, HCMV-luciferase reporter, 72 h; hits give low values; activity change, negative = inhibition, % at 57.5 µM; hit rate 4.5% among 410,000; AID 1259415; in the data active = activity change below about -60%; inconclusive = no clear call, values can overlap the other calls; inactive = above about -39%
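Two compound doses tested in HFFs infected with HCMV-luciferase, MOI 1 PFU/cell, 72 h at 37C. Lysate luminescence read with OneGlo; data normalized against buffer-only and 10uM Salinomycin inhibitor controls.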
Lassa entry inh – Lassa virus entry inhibition. Lassa virus pseudotype entry inhibition, cell reporter. Potency, µM (top dose mostly 37.9 µM), for the others: top-dose activity change, negative = inhibition, hits mostly inhibitors. hit rate 1.2% among 300,000. AID 540256; calls by dose curve; tested in HEK293 cells; also: potency is read from the fitted curve at half-maximal effect; nearly all actives have a fitted effect of over 50% in size
MARV entry inh – blocks Marburg virus binding to or entry into cells; Marburg virus pseudotyped entry inhibition, cell reporter; Potency, µM (titrated, usually from 37.8 µM), for the others: at the top dose activity change, negative = inhibition, most hits filed as inhibitors; hit rate 1.8% among 300,000; AID 540276; calls by dose curve; tested in HEK293 cells; also: potency is read from the fitted curve at half-maximal effect
HCV inh – inhibitors of hepatitis C virus infection. Huh7.5.1 HCVcc-Cre infection, luciferase reporter, 44 h. Potency, µM (highest dose often 41.8 µM), for inactives: at the top dose activity change, negative = inhibition, most hits filed as inhibitors. hit rate 3.4% among 340,000; active = well fitted inhibition curve with a large enough effect; inconclusive = small, poorly fitted or top-dose-only effect, or another doubt; inactive = no such curve, though single readings can be large or run the other way; also: potency is read from the fitted curve at half-maximal effect
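Whole-lifecycle infectious HCVcc-Cre system; cells 1,000/well, compound then virus (~0.5 moi) added 4 h after plating, 44 h culture. Luciferase read 15 sec following 15 min substrate incubation, room temp.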
FMDV antiviral – blocks foot and mouth disease virus; hit rate 1.2% among 410,000; FMDV antiviral cell-based qHTS; Potency, µM (titrated, usually from 57.9 µM), inactives show at the highest dose activity change, negative = inhibition, hits mostly inhibitors; AID 1159524; calls by dose curve; tested in HEK293T cells; also: read-out not given here; potency is read from the fitted curve at half-maximal effect; nearly all actives have a fitted effect of over 45% in size
Active calls of the source: *; ? = inconclusive; . = no result given; ! = not confirmed by another sample; [ ] = dose if it differs, or a comment. Hits are enriched below; roughly 7.9% of the tested compounds scored in any of these assays. % is scaled to controls: 0 for no effect and ±100 for the full control effect.

SMILES	HCMV inh	Lassa entry inh	MARV entry inh	HCV inh	FMDV antiviral
CCCOc1cccc(C(=O)Nc2cccc(NC(=O)c3ccc(Cl)cc3Cl)c2)c1	-8.1	1.1%[46.1 µM]	.	.	-19.5%
Cc1cc(Nc2cccc(Cl)c2)nc2ccc(NC(=O)COc3ccc(Cl)cc3)cc12	-106.1*	-2.8%[46.1 µM]	.	.	-18.4%
O=C(NC(=O)c1c(Cl)cccc1Cl)Nc1ccc(Oc2cccnc2)nc1	-25.2	-5.4%	-9.2%	-0.1%	-9.6%
Cc1cc(C(C)(C)C)cc(C)c1CCNC(=O)c1c(C)noc1C	?	?	?	11.2µM*	?
O=C(OCC(F)(F)F)c1cccc(COc2ccc3ccccc3c2)c1	165.5	?	1.26µM*	-0.2%	?
Cc1ccc(Nc2nc(C(=O)N3CCC(C(=O)NCc4ccccc4)CC3)cs2)cc1	19.3	.	-9.8%[46.1 µM]	?	-6.5%
Cc1cc(=O)oc2cc(OCC(=O)N3CCOCC3)c(Cl)cc12	0.0	3.3%	?	18.3%	-3.5%
Cc1sc2nc(CN3CCCCC3)nc(Cl)c2c1C	20.9	?	-34.5%	?	?
Cc1c(C(=O)NCc2ccc3c(c2)OCCO3)sc(=O)n1Cc1ccccc1F	-21.1	.	.	.	-15.8%
O=C(c1cc(-c2cccnc2)nc2ccccc12)N1CCN(S(=O)(=O)c2cccs2)CC1	0.0	.	.	-5.4%	-21.8%
COc1ccc(OC)c(NC(=S)NN2CCOCC2)c1	-102.3*	3.9%	1.9%	20.3%	23.3%
CCN(CC)S(=O)(=O)c1cccc(-c2nnc(SCCCC(=O)c3ccccc3)o2)c1	-23.6	?	?	15.8µM*	?
COc1cccc(NC(=O)CN(C)C(=O)c2ccccc2-c2nc3ccccc3s2)c1	2.5	-19.4%	7.08µM*	-0.3%	-12.7%
O=C(CCl)N1CCN(S(=O)(=O)c2ccc3ccccc3c2)CC1	-97.9*	?	?	?	25.1µM*
CCn1c2ccccc2c2cc(NC(=O)CNCc3ccccc3OC)ccc21	0.1	?	5.62µM*	?	-5.3%
CCCC(C)C(=O)Nc1ccc(Cl)cc1Cl (stereo unspecified)	-77.8*	-0.5%	-0.3%	-21.8%	2.8%
COc1cc2c(-c3ccc4cc[nH]c4c3)c(-c3ccsc3)oc(=O)c2cc1OC	?	.	.	?	10.6%
COc1ccc(C(=O)N(O)c2ccccc2)cc1	.	.	.	.	2.7%
O=C(C1CC12CCN(Cc1cccc3cccnc13)CC2)N1CCN(Cc2cccs2)CC1 (stereo unspecified)	.	.	.	.	-8.8%
COc1ccccc1COC(=O)N/C=C/c1ccco1	39.4	?	-2.2%[46.1 µM]	-29.1%	20.2%
Cc1ccc(/C=C/C(=O)OCC(=O)N(CC(C)C)c2c(N)n(Cc3ccccc3)c(=O)[nH]c2=O)o1	-15.5	.	.	20.9%	-5.5%
CCCCn1cnc2cc(NCc3ccccc3Cl)ccc21	?	?	12.6µM*	.	-2.2%
COc1ccc(NC2=NC(=S)N(c3ccccc3C)C23CCCCC3)cc1	-18.0	0.0%	-3.0%	1.7%	-15.3%
CC(=O)OC[C@H]1O[C@H](c2ccc(C(C)=O)cc2)C=C[C@H]1OC(C)=O	.	.	1.7%[14.2 µM]	.	.
CCN(CC)c1ccc(/C=C2\CCC(/C=N/NC(=O)c3ccc(=O)n(C)c3)=C2N2CCOCC2)cc1	16.8	-18.9%	0.9%[46.1 µM]	?	-27.7%
SMILES	HCMV inh	Lassa entry inh	MARV entry inh	HCV inh	FMDV antiviral
NS(=O)(=O)c1ccc(NC2=CC(=O)C(=O)c3ccccc32)cc1	49.9	-0.5%[46.1 µM]	5.3%[46.1 µM]	15.8µM*	25.1µM*
Cc1oc(-c2ccc(Cl)cc2)nc1CN1CCCC(C(=O)NCc2cccnc2)C1 (stereo unspecified)	-84.1*	-24.8%	-23.7%	1µM*	?
COc1ccc(N2CCN(C(=O)c3ccc(CS(=O)(=O)c4ccc(Br)cc4)o3)CC2)cc1	-83.8*!	8.0%[46.1 µM]	8.3%[46.1 µM]	15.4%	-13.9%
Oc1ccc(Br)cc1-c1cc(-c2ccc(Cl)cc2)n[nH]1	-77.4*	-4.5%	-22.2%	10µM*	-11.6%
O=C(Nc1cc(S(=O)(=O)N2CCCCC2)ccc1O)c1ccccc1NS(=O)(=O)c1ccc(F)c(F)c1	-15.2	-13.2%	0.6%	30.9%	11.6%
Cc1ccc2cc(CCl)c(Cl)nc2c1	4.6	2.3%	?	10µM*	?
CCOC(=O)C1(C(=O)OCC)COC(=O)C1CN1Cc2cc3ccccc3nc2C1 (stereo unspecified)	141.9	.	.	.	28.2µM*
CCOC(=O)c1ccc(NC(=S)N(CCCN2CCN(CC)CC2)Cc2cccs2)cc1	0.9	10µM*	10µM*	?	46.2%
Cc1cc(NC(=O)CCl)nn1C	?	?	7.94µM*	?	35.5µM*
Cc1cc(C)cc(C(=O)NCC(=O)OCC(=O)NCC(F)(F)F)c1	21.0	.	-9.4%[46.1 µM]	-6.0%	-6.7%
CCOC(=O)c1ccc2nc(Nc3nc4ccc(F)cc4s3)sc2c1	-91.0*	-13.4%	?	10.9%	?
CCCCCC(=O)N1C[C@@H](n2cc(COC(=O)c3ccccc3)nn2)[C@H](O)C[C@H]1c1ccccc1	.	3.2%[46.1 µM]	.	.	.
CC1=CC(=O)C(C(C)C)=C/C1=C(\c1cc(C(C)C)c(OP(=O)(O)O)cc1C)c1ccccc1C(=O)O	-98.2*	?	?	?	-1.6%
COC(=O)C[C@H]1c2ccccc2C2=C(C[C@@H](C)[C@H]3C(=O)NC(=O)[C@@H]23)N1C(=O)OC	.	.	3.1%[14.2 µM]	.	.
O=C(Nc1cccc(NC(=O)c2ccc(Cl)cc2Cl)c1)c1cccnc1	19.6	.	?	31.6µM*	?
Cc1ccc(C)c(NC(=O)CCC(=O)N/N=C/c2ccc[nH]2)c1	-91.1*	18.3µM*	?	3.55µM*	-8.7%
CC(C)CON=C1C[C@@H](O)[C@@H](O)[C@@H]2[C@H]3C(=O)N(Cc4ccccc4)C(=O)[C@@H]3CC[C@@H]12	.	.	0.7%[14.2 µM]	.	.
N#CC(C#N)=NNc1ccc(-n2ccc(C(F)(F)F)n2)cc1	-96.6*	?	3.16µM*	3.98µM*	?
CCc1nc2scc(-c3ccc(C)cc3)c2c(=O)n1N	-20.8	13.6%	-2.7%	-23.4%	-2.1%
COC(=O)c1cc2sccc2n1Cc1nc(-c2ccc(Cl)cc2)oc1C	3.7	1.0%	?	16.9%	-6.2%
O=C(COC(=O)COc1ccccc1[N+](=O)[O-])NC1CCCC1	-27.5	1.6%	24.2%	0.6%	3.0%
COc1ccc(/C=C/c2ccc3cccc(O)c3n2)c(OC)c1OC	-93.5*	.	.	-57.2%	-28.7%
COC(=O)[C@]12CCCCC=C1N(Cc1cccc3ccccc13)C(=O)[C@H](CC(=O)NCc1cccc(C(F)(F)F)c1)C2	34.8	.	.	.	-22.3%
CCOc1cc(/C=N\NC(=O)c2ccc(NC(=O)C(C)(C)C)cc2)ccc1OC(=O)c1ccc(C)cc1	-5.4	?	34.0%	22.4%	-0.7%
CCC(C(=O)NCCCc1ccccc1)n1nc(C)c2c(C)n(-c3ccccc3)nc2c1=O (stereo unspecified)	-67.0*	-5.5%[46.1 µM]	?	?	-28.0%
CCCCn1c(/C=N/Nc2nc3ccccc3[nH]2)nc2ccccc21	-36.6	?	?	?	-19.4%

Screening results: PubChem BioAssay, National Center for Advancing Translational Sciences (NCATS)
